{"source": "paper PMC5540273", "about": "(PLoS ONE, 2017);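 also: KINOMEscan kinase panel screen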", "data": [{"test_system": "FGFR4", "details": "concentration: 1 μM, replicates: in singlicate; n = 1", "units": {"%Inh": "%"}, "values": [{"smiles": "CCCCc1nn2ncccc2c1-c1ccnc(Nc2ccc(N3CCN(C)CC3)cc2)n1", "note": "[GW684941]", "%Inh": 68}, {"smiles": "CC(C)c1nc(-c2cccc(NS(=O)(=O)c3c(F)cccc3F)c2F)c(-c2ccnc(Nc3ccc(N4CCOCC4)nc3)n2)s1", "note": "[GSK2008607]", "%Inh": 48}, {"smiles": "NCCCC(NC(=O)c1cc(Br)c(-c2ccnc3[nH]ccc23)s1)c1ccccc1.O=C(O)C(F)(F)F.O=C(O)C(F)(F)F", "note": "(centres unmarked) [GSK1287544]", "%Inh": 18}, {"smiles": "CN(C)S(=O)(=O)c1cc(-c2ccc3nccc(-c4cccc(S(N)(=O)=O)c4)c3c2)cnc1N", "note": "[GSK1669921]", "%Inh": 13}]}, {"test_system": "FGR", "details": "concentration: 1 μM, replicates: in singlicate; n = 1", "units": {"%Inh": "%"}, "values": [{"smiles": "Nc1ncc(-c2cccnc2)c2scc(-c3ccc4c(c3)CCN4C(=O)Cc3ccccc3)c12", "note": "[GSK683281]", "%Inh": 25}, {"smiles": "c1ccc(Oc2ccc(Nc3ccnc4cc(-c5ccc(CNCCN6CCOCC6)o5)ccc34)cc2)nc1", "note": "[GW567145]", "%Inh": 68}, {"smiles": "Cl.Cl.NCC(NCc1ccc(-c2ccnc3[nH]ccc23)s1)c1ccccc1", "note": "(centres unmarked) [GSK1321565]", "%Inh": 23}, {"smiles": "CCn1c(-c2nonc2N)nc2c(C#CC(C)(C)O)nc(OC[C@H](N)c3ccccc3)cc21", "note": "[GSK943949]", "%Inh": 0}, {"smiles": "O=C(Nc1cccc(-c2nn3ncccc3c2-c2ccnc(Nc3ccccc3)n2)c1)c1c(F)cccc1F", "note": "[GSK198271]", "%Inh": 97.2}, {"smiles": "CCS(=O)(=O)c1ccc(OC)c(Nc2nccc(-c3c(-c4cccc(NC(=O)c5c(F)cccc5F)c4)nn4ncccc34)n2)c1", "note": "[GSK326180]", "%Inh": 64}, {"smiles": "C[C@@H](Oc1cc(-n2cnc3cc(-c4ccnc(NCCS(C)(=O)=O)c4)ccc32)sc1C(N)=O)c1ccccc1Cl", "note": "[GSK907232]", "%Inh": 44}]}]}
